Results taken from ChEMBL document CHEMBL4888484, “Replenishing the malaria drug discovery pipeline: Screening and hit evaluation of the MMV Hit Generation Library 1 (HGL1) against asexual blood stage Plasmodium falciparum ,using a nano luciferase reporter read-out” (2022).
Screen size: about 150,000 compounds; about 540 (0.36%) showed an effect of 50% or more. This is one part of a sample in which strong results are shown more often than they occur.

These molecules were tested on Plasmodium falciparum (assay: Primary screen in NF54 nanoGlo assay, in single point, at 2uM, 72h; a lower Z score goes with more inhibition). Conditions: timepoint 72 hour.
Type: functional, Erythrocyte

In order of falling “% Inhibition” value:
1. O=C(Nc1cnc2ccccc2c1)c1ccccc1C(=O)c1ccc(F)cc1  93%
2. Cc1cccc2c(-c3cc(N)nc(N)n3)c[nH]c12  85%
3. C[n+]1ccc(-c2ncc(-c3ccccc3)o2)c2ccccc21  75%
4. CC(=O)Nc1c(-c2ccc(C)cc2)c(C)nn1-c1ccc(C(=O)Nc2cc(C)ccn2)cc1  59%
5. COc1ccc2c(O)cc(-c3ccccc3)nc2c1  37%
6. O=C(c1ccccc1C(F)(F)F)N1CC2(CCOC2)C1  5%
7. CC1(C)CO[C@@H](CC(=O)N2CCOC3(CCS(=O)(=O)CC3)C2)C1  0%
8. Cc1nc(N)nc(C(F)(F)F)c1Br  -1%
9. CC(=O)Nc1c(-c2ccc(F)cc2)c(C)nn1-c1ccc(C(=O)Nc2nc(C)cs2)cc1  -1%
10. C[C@H](NC(=O)CNC(C)(C)C)c1ccc(F)cc1F  -4%
11. CC(C)(C)OC1CC(NCC(=O)NCC2CC2)C1(C)C (configuration not stated)  -5%
12. CC(=O)Nc1c(-c2ccc(F)cc2)c(C)nn1-c1ccc(C(=O)Nc2cccc(F)c2)cc1  -5%
13. Cc1ccc(-c2cn[nH]c2[C@H]2CCCN(C(=O)c3[nH]cnc3C)C2)cc1  -5%
14. CN(Cc1ncc(-c2ccccc2)o1)c1ccccc1  -6%
15. Cc1cccc2c(-c3cccc(C(N)=O)n3)c[nH]c12  -6%
16. COc1ccc2c(O)c(C(=O)NCCN(C)C)cnc2c1  -7%
17. O=C(N[C@H]1CCn2nccc2C1)c1ccc(OC(F)F)cn1  -8%
18. O=C(NC1CC1)c1ccccc1C(=O)c1ccc(F)cc1  -8%
19. COc1ccc(C(=O)c2ccccc2C(=O)Nc2cn[nH]c2)cc1  -8%
20. COC(=O)[C@H]1CCc2nnc(Cc3ccc(F)cc3)n2C1  -9%
21. c1ccc2c(c1)CCCC2N1CCCC(Cn2cncn2)C1 (configuration not stated)  -9%
22. COc1ccc(C(=O)c2cnc3cc(Cl)ccc3c2-c2ccccc2)cc1  -12%
23. CCn1ncnc1CNC1CC(c2ccc(Br)cc2)C1 (configuration not stated)  -13%
24. Cc1ccc(C(=O)Nc2ncn(Cc3c(F)cccc3Cl)n2)cc1  -15%
25. O=C(c1cnc2ccsc2c1)N1CC2(CCCCC2)C1  -15%
26. CCc1noc(C)c1C(=O)Nc1sc2c(c1C(N)=O)CCCCC2  -23%

In order of falling Z score:
1. O=C(c1cnc2ccsc2c1)N1CC2(CCCCC2)C1  2.61
2. CCc1noc(C)c1C(=O)Nc1sc2c(c1C(N)=O)CCCCC2  2.07
3. CCn1ncnc1CNC1CC(c2ccc(Br)cc2)C1 (configuration not stated)  1.96
4. Cc1ccc(C(=O)Nc2ncn(Cc3c(F)cccc3Cl)n2)cc1  1.74
5. COc1ccc(C(=O)c2ccccc2C(=O)Nc2cn[nH]c2)cc1  1.57
6. COC(=O)[C@H]1CCc2nnc(Cc3ccc(F)cc3)n2C1  1.42
7. COc1ccc(C(=O)c2cnc3cc(Cl)ccc3c2-c2ccccc2)cc1  1.39
8. c1ccc2c(c1)CCCC2N1CCCC(Cn2cncn2)C1 (configuration not stated)  1.31
9. Cc1cccc2c(-c3cccc(C(N)=O)n3)c[nH]c12  1.19
10. O=C(NC1CC1)c1ccccc1C(=O)c1ccc(F)cc1  1.02
11. O=C(N[C@H]1CCn2nccc2C1)c1ccc(OC(F)F)cn1  0.97
12. COc1ccc2c(O)c(C(=O)NCCN(C)C)cnc2c1  0.96
13. CC(=O)Nc1c(-c2ccc(F)cc2)c(C)nn1-c1ccc(C(=O)Nc2cccc(F)c2)cc1  0.93
14. Cc1ccc(-c2cn[nH]c2[C@H]2CCCN(C(=O)c3[nH]cnc3C)C2)cc1  0.87
15. CC(C)(C)OC1CC(NCC(=O)NCC2CC2)C1(C)C (configuration not stated)  0.8
16. CN(Cc1ncc(-c2ccccc2)o1)c1ccccc1  0.5
17. C[C@H](NC(=O)CNC(C)(C)C)c1ccc(F)cc1F  0.48
18. CC(=O)Nc1c(-c2ccc(F)cc2)c(C)nn1-c1ccc(C(=O)Nc2nc(C)cs2)cc1  0.19
19. Cc1nc(N)nc(C(F)(F)F)c1Br  0.16
20. CC1(C)CO[C@@H](CC(=O)N2CCOC3(CCS(=O)(=O)CC3)C2)C1  0.06
21. COc1ccc2c(O)cc(-c3ccccc3)nc2c1  -0.12
22. O=C(c1ccccc1C(F)(F)F)N1CC2(CCOC2)C1  -0.56
23. C[n+]1ccc(-c2ncc(-c3ccccc3)o2)c2ccccc21  -5.73
24. CC(=O)Nc1c(-c2ccc(C)cc2)c(C)nn1-c1ccc(C(=O)Nc2cc(C)ccn2)cc1  -6.89
25. Cc1cccc2c(-c3cc(N)nc(N)n3)c[nH]c12  -9.19
26. O=C(Nc1cnc2ccccc2c1)c1ccccc1C(=O)c1ccc(F)cc1  -10.24
